Most compounds without a hit are left out; they make up all but 3.1% or so of the library.
MLL AF4-AF9 inh: inhibitors of human MLL-AF4/AF9 interaction; P42568; AlphaScreen, biotin-AF4 peptide binding to FLAG-AF9; 0.47% of 350,000 active; inhibition, % at 10 µM;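 active = every replicate reaching a set inhibition limit, whatever the replicate mean, cut at about 25% in these data; inconclusive = mean inhibition reaches that limit but some replicates miss it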;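 note: 0% = plate neutral control median and 100% = total signal loss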
RAD54 branch: blocks human RAD54 Holliday junction branch migration; 0.14% of 360,000 active; FAM/BHQ fluorescence; Q92698; inhibition, % at 10.4 µM;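 active = mean normalized replicate activity at least 40 and at least half of replicates scoring 40 or more; inconclusive = only one of the two criteria met; inactive = mean below 40 and under half of replicates reaching 40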;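 note: 0% = median of neutral control wells and 100% = median of positive control wells; inhibitors cause a drop in the FAM fluorescence signal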
DENV2 CPE rescue: DENV2-induced cell death inhibition; DENV2-infected cells, cytopathic effect rescue, plate reader; CPE inhibition, % at 9.99 µM; 1.7% of 350,000 active; AID 651640; in the data active = CPE inhibition above about 20%, passing the limit was not always enough; inconclusive = no clear call, values can overlap the other calls; tested in BHK-21 cells;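 note: 0% = median of neutral control wells and 100% = median of positive control wells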
GSIS activator: primary screen for activators of insulin secretion dependent on glucose, INS-1E cells, GLuc reporter luminescence; INS-1E GLuc reporter insulin secretion, 2-3 h; activation, % at 16.6 µM; 0.61% of 370,000 active;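 active = lowest replicate activation of at least 40%, so every replicate reaches that level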;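 note: 0% = median of neutral control wells and 100% = median of IBMX positive control wells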
dFosB activator: mouse delta FosB homodimer activation; P13346; purified delta FosB, TAMRA-CDK5 oligo fluorescence polarization; percent of positive-control signal above neutral wells; activation, % at 25 µM; 0.99% of 340,000 active;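 active = mean activation above about 17%, with every replicate also reaching it, limit read from the data, passing the limit was not always enough; inconclusive = only one of the two conditions met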
Target sequence (P13346 whole entry, looked up): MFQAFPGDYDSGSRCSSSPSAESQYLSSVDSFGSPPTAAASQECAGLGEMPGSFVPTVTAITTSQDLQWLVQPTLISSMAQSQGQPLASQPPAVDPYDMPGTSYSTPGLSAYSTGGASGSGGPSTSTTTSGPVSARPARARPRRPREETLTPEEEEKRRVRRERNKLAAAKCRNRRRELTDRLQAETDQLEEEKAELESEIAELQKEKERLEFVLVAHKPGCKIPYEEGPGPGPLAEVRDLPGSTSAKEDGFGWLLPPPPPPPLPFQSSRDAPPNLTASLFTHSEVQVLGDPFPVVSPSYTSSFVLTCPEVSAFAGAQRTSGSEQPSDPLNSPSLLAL
RAD52 inh: RAD52 (human) annealing inhibition; recombinant RAD52 DNA annealing, FRET fluorescence; inhibition, % at 18.7 µM; 0.46% of 360,000 active;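 active = every replicate showing at least 50% inhibition; inconclusive = mean inhibition at least 50% but not in every replicate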
* marks the source's active call; other numbers are inactive results; ? = inconclusive; . = no result given; ! = not confirmed by another sample.

SMILES	MLL AF4-AF9 inh	RAD54 branch	DENV2 CPE rescue	GSIS activator	dFosB activator	RAD52 inh
CCOC(=O)[C@]12CCCC=C1N(CCC1=CCCCC1)C(=O)[C@H](CC(=O)NCc1ccc(OC)c(OC)c1)C2	.	.	38*	-33	.	-15
OC[C@@H]1Nc2ccc(C3=CCCCC3)cc2[C@@H]2[C@H]1CCN2Cc1nccs1	25*	.	7	1	.	-4
O=C(C[C@@H]1CC[C@@H]2[C@H](COC[C@H](O)CN2C(=O)Nc2ccc(F)cc2)O1)NC1Cc2ccccc2C1	-1	3	8	-14	.	5
COc1ccc2c3c(n(C)c2c1)[C@@H](CO)N(Cc1ccc(F)cc1)CC31CCN(CC2CC2)CC1	?	.	-1	-14	.	1
COc1ccc(-c2ccc([C@H]3[C@@H](C#N)N(C(=O)NC(C)C)[C@@H]3CO)cc2)cc1	0	-1	-8	-4	.	-24
COc1ccc2c3c([nH]c2c1)[C@@H](CO)N(Cc1ccccc1F)CC31CN(C)C1	4	.	-4	6	.	.
COCC(=O)N1C[C@H]2CON(C)[C@H]2C[C@H]1c1cccc(-c2ccccc2)c1	0	2	34*	5	.	-9
COCCNc1nc(Oc2cncc(Cl)c2)c2sccc2n1	-2	-6	-3	55*	.	-5
CCOc1nc(NCc2ccco2)nc(Nc2ccc(OC)cc2)n1	.	9	.	.	0	.
C[C@H](CO)N1C[C@H](C)[C@H](CN(C)Cc2ccc(C(F)(F)F)cc2)Oc2ccc(NC(=O)CCC(F)(F)F)cc2CC1=O	-2	8	1	-14	.	-10
C[C@@H]1CN([C@@H](C)CO)C(=O)c2cc(NC(=O)CCC(F)(F)F)ccc2O[C@@H](C)CCCCO[C@@H]1CN(C)C(=O)c1ccncc1	.	2	11	-9	.	.
O=C(O)c1nn(-c2ccccc2)nc1-c1nn(-c2ccccc2)nc1C(=O)O	.	1	.	.	-7	.
CCCN1C[C@H](C)[C@@H](OC)CN(C)C(=O)c2ccc(NC(=O)c3cccc(F)c3)cc2OC[C@@H]1C	39*	-10	29*	-23	.	-86
CN(C)CC#Cc1ccc([C@H]2[C@@H](CO)N3CCCCN(CC4CC4)C[C@H]23)cc1	26*	1	-6	23	.	67*
CO[C@H]1CN(C)C(=O)c2cc(NC(=O)CC(F)(F)F)ccc2OC[C@H](C)N(C(=O)C2CCOCC2)C[C@H]1C	1	.	19	3	.	-45
Cc1cc(Oc2cccnc2)ccc1NC(=O)Cc1cn(C)c2ccccc12	.	.	-8	162*	.	-15
COCC(=O)N1CC(=O)N2[C@H](CO)[C@H](c3ccc(-c4ccncc4)cc3)[C@@H]2C1	-1	.	-9	14	.	-4
O=C(Nc1ccc2c(c1)[C@H]1C[C@H](CC(=O)N3CCCCC3)O[C@H](CO)[C@H]1O2)NC1CCCCC1	.	.	.	-3	.	.
Fc1ccccc1-c1ccc(C2[C@@H]3CN(Cc4ccccc4)C[C@H]2N3)cc1 (stereo partly specified)	.	.	-18	47*!	.	.
C[C@@H]1CN([C@H](C)CO)C(=O)Cc2cc(NC(=O)CCN3CCOCC3)ccc2O[C@@H]1CN(C)S(=O)(=O)c1cccs1	-5	-8	?	0	.	17
C[C@]12CC[C@@H]3c4ccc(O[C@@H]5O[C@H](C(=O)O)[C@@H](O)[C@H](O)[C@H]5O)cc4CC[C@H]3[C@@H]1C[C@@H](O)[C@@H]2O	-3	4	1	1	6	5
CCCN1C[C@@H](C)[C@H](OC)CN(C)C(=O)c2ccc(NC(=O)c3cccc(F)c3)cc2OC[C@H]1C	?	3	-15	-11	.	-22
Nc1nc2c(c(=O)[nH]1)C(c1ccccc1)C1=C(N2)c2ccccc2C1=O (stereo unspecified)	8	-5	-1	27	3	-9
CCCC#Cc1ccc([C@@H]2[C@H]3CN(C(=O)NC4CCCC4)CC(=O)N3[C@H]2CO)cc1	3	.	22*	-17	.	-3
C[C@H]1CCCCO[C@H](CN(C)C(=O)Nc2ccc(C(F)(F)F)cc2)[C@@H](C)CN([C@@H](C)CO)C(=O)c2cc(NC(=O)C3CCCCC3)ccc2O1	-4	3	87*	-11	.	0
SMILES	MLL AF4-AF9 inh	RAD54 branch	DENV2 CPE rescue	GSIS activator	dFosB activator	RAD52 inh
O=C(C[C@H]1CC[C@@H]2[C@H](COC[C@@H](O)CN2Cc2nccs2)O1)NCc1ccc(-c2ccccc2)cc1	-2	-14	34*	-5	.	10
Cc1noc(C)c1NC(=O)Nc1cccc2c1O[C@@H](CN(C)S(=O)(=O)c1cn(C)cn1)[C@@H](C)CN([C@H](C)CO)C2=O	-2	5	?	7	.	5
CCOC(=O)c1ccccc1NC(=O)COC(=O)CCCOc1ccccc1	-4	.	-2	56*	4	-7
COc1ccc2c3c([nH]c2c1)[C@H](CO)N(Cc1cc(F)ccc1F)CC31CN(C(=O)CN(C)C)C1	-3	.	26*	5	.	-1
CCC(C)c1ccc(C2C3=C(Nc4nc(N)[nH]c(=O)c42)c2ccccc2C3=O)cc1 (stereo unspecified)	0	3	-5	4	33*	-7
COc1cc(/C=N/Nc2cc(C)nc(NS(=O)(=O)c3ccccc3)n2)ccc1O	-5	-9	7	26	-13	-17
Cc1ccc([C@H]2N[C@]3(CCCN(Cc4cccn4C)C3=O)[C@H]3C(=O)N(Cc4ccccc4)C(=O)[C@@H]23)cc1	6	0	-5	-4	.	-63
COc1ccc(NC(=O)N(C)C[C@@H]2OCc3cnnn3CCCC(=O)N([C@@H](C)CO)C[C@@H]2C)c(OC)c1	-1	0	2	-2	.	8
CC(C)NC(=O)N1[C@H](CO)[C@@H](c2ccccc2)C12CN(Cc1ccccc1)C2	1	.	-12	-8	.	-18
S=c1nccc(-c2ccc3c(c2)CCO3)[nH]1	.	4	1	15	-5	-21
CNC[C@H]1Oc2cc(C#Cc3ccccc3F)ccc2S(=O)(=O)N([C@@H](C)CO)C[C@@H]1C	.	.	.	5	.	.
COc1cc(F)ccc1CN1CCC(n2nccc2NC(=O)C2CCOC2)CC1 (stereo unspecified)	1	-6	-2	6	-14	-23
CN(C)CC(=O)Nc1ccc2c(c1)[C@@H]1C[C@H](CC(=O)NCc3ccccc3F)O[C@H](CO)[C@@H]1O2	.	5	11	-2	.	.
Cc1noc(C)c1NC(=O)Nc1ccc2c(c1)CC(=O)N([C@@H](C)CO)C[C@@H](C)[C@@H](CN(C)S(=O)(=O)c1cccs1)O2	?	-4	36*	12	.	5
O=C(C[C@@H]1CC[C@H]2NC[C@H](O)COC[C@@H]2O1)Nc1nccs1	.	0	-2	2	.	.

Source: PubChem
